From PubChem BioAssay (Tox21)
Records with an inconclusive call do not appear. The source made the active and inactive calls. Calls come from the whole dose curve; as a rule, active = well fitted activation curve with a large enough effect in the signal ratio in the repeat runs (not every such curve was filed as active); inconclusive = weak or mixed curves; inactive = flat fitted curve, though single readings scatter; the % refers to the signal ratio.

Experiment: p53 small molecule agonists, cell-based qHTS assay (AID 1963582)
Settings: HCT-116 p53RE-bla reporter, beta-lactamase FRET ratio, 16 h; series mostly up to 66 µM; activation: at the top concentration
Excerpt: National Center for Advancing Translational Sciences [NCATS]
Division of Preclinical Innovation [DPI]
U.S. Environmental Protection Agency [EPA]
National Institutes of Environmental Health Sciences [NIEHS]
National Toxicology Program [NTP]
U.S. Food and Drug Administration [FDA]
p53, a tumor suppressor protein, is activated following cellular insult, including DNA damage and other cellular stresses. The activation of p53 regulates cell fate by inducing DNA repair, cell cycle arrest, apoptosis, or cellular senescence. The activation of p53, therefore, is a good indicator of DNA damage and other cellular stresses. […] The activation of the reporter gene under culture conditions can be detected by fluorescence intensity. This cell line was used to screen the Tox21 10K compound library in a 1536-well plate format and to identify agonists that activate the p53 signaling pathway.
Tox21 Assay Protocol Summary:
The p53RE-bla cells were dispensed at 4,000 cells/5 ul/well in 1536-well black wall/clear bottom plates using a Multidrop dispenser. After the assay plates were incubated at a 37 C/5% CO2 incubator for 5 hours, 23 nL of compounds dissolved in DMSO, positive controls or DMSO only was transferred to the assay plate by a pin tool. The plates were incubated at 37 C for 16 hours. After 1 uL of LiveBLAzerTM B/G FRET substrate was added using a Flying Reagent Dispenser, the plates were incubated at room temperature for 2 hours, and fluorescence intensity was measured by an Envision plate reader.
% is set by controls: 0 for no effect and ±100 for the full control effect.

Row | Compound | activation
1 | CCN(CCCCOC(=O)c1ccc(OC)c(OC)c1)C(C)Cc1ccc(OC)cc1 (stereo not given) | -0.574% [at 30.3 µM] (inactive)
2 | CCN(CC)CCNC(=O)c1cc(S(C)(=O)=O)ccc1OC | 0% [at 30.3 µM] (inactive)
3 | O=C(O)c1c(Cl)cccc1Cl | -2.75% (inactive)
4 | CCO[Si](CCCCl)(OCC)OCC | -4.64% (inactive)
5 | Brc1c2ccccc2cc2ccccc12 | 11.5% (inactive)
6 | CC(C)COC(=O)c1ccccc1 | -0.307% (inactive)
7 | CCCCNc1ccc(NCCCC)c2c1C(=O)c1ccccc1C2=O | 7.46% [at 13.5 µM] (inactive)
8 | CC(=O)N(CC(=O)N(C)C)c1ccccc1 | 0.801% [at 30.3 µM] (inactive)
9 | CCCCCCCCCC[N+](C)(C)[O-] | 0.306% (inactive)
10 | CCOC(=O)[C@H](CCc1ccccc1)N[C@H]1CS[C@H](c2cccs2)CN(CC(=O)O)C1=O | -0.712% [at 30.3 µM] (inactive)
11 | CC(C)C(=O)Nc1cccc(C(F)(F)F)c1 | 0.681% [at 30.3 µM] (inactive)
12 | Cc1ccc(N(CCO)CCO)cc1 | -2.07% (inactive)
13 | COS(=O)(=O)C(F)(F)F | -6.32% (inactive)
14 | Cc1ncc([N+](=O)[O-])n1CC(C)O (stereo not given) | -1.91% [at 30.3 µM] (inactive)
15 | CCOC(=O)C(Br)c1ccccc1 (stereo not given) | -2.45% (inactive)
16 | COc1ccc(OC)c(NC(=O)CC(C)=O)c1 | -3.03% (inactive)
17 | FC(F)(F)C(F)(F)C(F)(F)C(F)(F)CCI | 0.981% [at 30.3 µM] (inactive)
18 | O=C(O)c1ccccc1C(=O)Nc1ccc(S(=O)(=O)Nc2nccs2)cc1 | 0.464% [at 30.3 µM] (inactive)
19 | O=C(/C=C/c1ccccc1)OC/C=C/c1ccccc1 | -1.16% (inactive)
20 | CCOC(=O)CC(CC(=O)OCC)(OC(C)=O)C(=O)OCC | 0.977% (inactive)

Row | Compound | activation
21 | CC(N)CCCC(C)(C)O (stereo not given) | -0.0513% [at 30.3 µM] (inactive)
22 | CC(Oc1cc(Cl)ccc1Cl)C(=O)O (stereo not given) | 0.105% (inactive)
23 | Cc1cc(NC(=O)C2=C(O)c3ccccc3S(=O)(=O)N2C)no1 | -0.344% [at 30.3 µM] (inactive)
24 | C=C[Si](C)(C)Cl | 0.341% [at 5.99 µM] (inactive)
25 | CCc1ccc(O)c(OC)c1 | 3.1% (inactive)
26 | O=C(OCC1(COC(=O)c2cccnc2)CCCC(COC(=O)c2cccnc2)(COC(=O)c2cccnc2)C1O)c1cccnc1 | -0.454% [at 30.3 µM] (inactive)
27 | COc1cnc(NS(=O)(=O)c2ccc(N)cc2)nc1 | -2.02% [at 30.3 µM] (inactive)
28 | Cc1cc(N)c(S(=O)(=O)O)cc1Cl | -2.7% (inactive)
29 | CC(C)C(=O)OCC(C)(C)C(O)C(C)C (stereo not given) | 0.157% (inactive)
30 | C=CC(=O)O | -0.404% [at 30.3 µM] (inactive)
31 | CC(C)C[C@@H](N)C(=O)O | -0.189% [at 13.5 µM] (inactive)
32 | CCOC(=O)CC#N | 0.124% (inactive)
33 | CCc1ccc(CC)cc1 | 1.27% (inactive)
34 | NCCCC[C@H](N[C@@H](CCc1ccccc1)C(=O)O)C(=O)N1CCC[C@H]1C(=O)O | 2.99% [at 30.3 µM] (inactive)
35 | Nc1ccccc1S(=O)(=O)c1ccccc1 | 0.0526% (inactive)
36 | Cc1cc(=O)oc2cc(O[C@@H]3SC[C@@H](O)[C@H](O)[C@H]3O)ccc12 | -2.53% [at 30.3 µM] (inactive)
37 | Nc1ccc(C(=O)N2CC3CC(CN(Cc4ccccc4)C3)C2)cc1 | -3.02% [at 30.3 µM] (inactive)
38 | C#CCN[C@@H]1CCc2ccccc21 | -0.529% [at 30.3 µM] (inactive)
39 | COC(=O)C(C)O (stereo not given) | 0.0654% (inactive)
40 | COc1cc(NS(=O)(=O)c2ccc(N)cc2)ncn1 | 0.328% [at 30.3 µM] (inactive)
